Compound activity (PubChem BioAssay)
Rab9 prom act – activators of Rab9 promoter; Huh7 Rab9 promoter-luciferase reporter, luminescence, 24 h; Potency, µM (titrated, usually from 9.22 µM), inactives show at the highest dose activation, negative = inhibition, actives largely listed as activators; actives 2.8% (n = 320,000); AID 485297; also: % of control where 0% means no effect; nearly all actives have a fitted effect of over 60% in size
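Huh7 cells stably carrying a Rab9 promoter-luciferase reporter, 1500 cells per well in OP-MEM I with 10% FBS, treated with compound 24 hours at 37C. Luciferase activity read by luminescence after 10 minutes with Amplite reagent.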
ELG1 genotox – inducers of genotoxicity in HEK293T ELG1-luciferase cells. AID 504466. HEK293T ELG1-luciferase reporter, luminescence, 16 h. actives 1.3% (n = 330,000). Potency, µM (doses to about 46 µM), for the others: at the top dose activity change, positive = activation, most hits filed as activators; also: % of control where 0% means no effect; nearly all actives have a fitted effect of over 60% in size
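Luminescence read-out: rising ELG1-luciferase signal, reflecting elevated ELG1 protein under genetic stress, flags genotoxic compounds. Cells were treated for 16 hr at 37 °C before ONE-Glo detection.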
SMN2 splice up – increases expression of the SMN2 splice variant. HEK293 SMN2-luciferase splicing reporter, luminescence, 30-36 h. Potency, µM (titrated, usually from 46.1 µM), without a hit: top-dose activity change, positive = activation, most hits filed as activators. actives 2.8% (n = 210,000); also: % of control where 0% means no effect; nearly all actives have a fitted effect of over 55% in size
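qHTS luciferase splicing reporter: luminescence rises when SMN2 exon 7 is included in transfected HEK293 cells. Compound exposure lasted 30-36 h at 37C, with 4.5 mM final sodium butyrate as control, followed by a ONE-Glo read.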
Luc counter – counter-screen: inhibitors of Kinase-Glo firefly luciferase | Q27757 | Kinase-Glo luciferase, ATP luminescence, 8 min | Potency, µM (titrated, usually from 38.3 µM), without a hit: at the highest dose activity change, negative = inhibition, most hits filed as inhibitors | actives 0.28% (n = 200,000); also: % is scaled to controls: 0 for no effect and ±100 for the full control effect; nearly all actives have a fitted effect of over 60% in size
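Substrate mix (final 50 mM imidazole pH 7.2, 50 mM KCl, 7 mM MgCl2, 10 uM ATP, 0.01% Tween 20, 0.05% BSA) plus pin-tool compound, then Kinase-Glo detection mix; 8 min ambient, luminescence read.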
NPC1 promoter act – NPC1 promoter activation; Huh7 NPC1 promoter luciferase reporter, 24 h; Potency, µM (top dose mostly 9.22 µM), without a hit: top-dose activation, most hits filed as activators; actives 2.4% (n = 320,000); also: % of control where 0% means no effect; nearly all actives have a fitted effect of over 60% in size
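Compounds in DMSO were transferred onto Huh7 NPC1-luciferase reporter cells pre-incubated 2 h; after 24 h at 37 °C, Amplite reagent was dispensed and luminescence recorded 10 min later.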
FLuc counter – counter-screen for miR-21 project: firefly luciferase inhibitors or activators; P08659; Potency, µM (doses to about 57.5 µM), inactives show top-dose activity change, negative = inhibition, actives largely listed as inhibitors; AID 588342; purified FLuc, Km substrates, luminescence inhibition; actives 6.9% (n = 360,000);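 also: plate controls were vehicle for no effect and reference inhibitor for full effect; nearly all actives have a fitted effect of over 55% in size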
Target sequence (P08659 whole entry, looked up): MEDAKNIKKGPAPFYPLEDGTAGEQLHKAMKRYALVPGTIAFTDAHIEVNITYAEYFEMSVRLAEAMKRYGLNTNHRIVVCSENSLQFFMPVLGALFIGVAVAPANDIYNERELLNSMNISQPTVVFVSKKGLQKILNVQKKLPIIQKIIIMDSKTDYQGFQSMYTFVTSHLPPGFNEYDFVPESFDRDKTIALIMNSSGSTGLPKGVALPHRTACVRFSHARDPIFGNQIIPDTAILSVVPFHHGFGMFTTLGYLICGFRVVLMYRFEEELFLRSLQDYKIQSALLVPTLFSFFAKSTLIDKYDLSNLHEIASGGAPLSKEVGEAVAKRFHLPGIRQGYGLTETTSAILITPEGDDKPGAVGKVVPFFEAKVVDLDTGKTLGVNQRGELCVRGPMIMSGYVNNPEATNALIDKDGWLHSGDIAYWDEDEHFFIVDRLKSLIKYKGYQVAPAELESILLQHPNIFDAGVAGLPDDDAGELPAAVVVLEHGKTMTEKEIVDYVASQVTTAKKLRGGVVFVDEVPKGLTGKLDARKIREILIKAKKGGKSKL
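Purified P. pyralis luciferase, 10 nM final, with Km-level 10 uM D-luciferin and 10 uM ATP in 50 mM Tris acetate pH 7.5, 10 mM Mg acetate, 0.01% Tween-20, 0.05% BSA; 6-point qHTS titration about 60 µM downward; luminescence read.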
The depositor's hits bear a star; u = inconclusive; x = not tested or not shown; [ ] = another dose, or the depositor's remark. Sampled rows, rich in hits. Any-hit rate of the full collection: about 7.3%. Calls follow the shape of the dose curve; as a rule, active = well fitted curve in the direction sought with a large enough effect; inconclusive = small, poorly fitted or top-dose-only effect, or another doubt; inactive = no such curve, though single readings can be large; an effect the other way counts as inactive or inconclusive. Potency is read from the fitted curve at half-maximal effect.

SMILES | Rab9 prom act | ELG1 genotox | SMN2 splice up | Luc counter | NPC1 promoter act | FLuc counter
Cc1snc(SCC(=O)c2ccc([N+](=O)[O-])cc2)c1C#N | u | 11% | u | 3% | u | u
CCOC(=O)c1cnn(-c2ccccc2)c1N | -1% | 0% | 1% | -3% | 3% | u
CC/C(=N\NC(=O)c1csc(C)c1C)c1cccs1 | 1.1µM* | u | 14µM* | -6% | 2µM* | 2.4µM*
CCNC(=S)NNC(=O)c1cc(-c2cccc(OCC)c2)nc2ccccc12 | 17% | u | 16% | -5% | 12% | 1.3µM*
O=C(OCC1CC(c2ccccn2)=NO1)c1ccc(Br)cc1 (stereo unspecified) | 9% | 13% | -5% | -9% | 12% | 17µM*
C(=N\Nc1nc2ccccc2[nH]1)/c1cccc2nccnc12 | -4% | u | x | x | -5% | u
Cc1cc(C(=O)N/N=C\c2cc(C(C)(C)C)ccc2O)n[nH]1 | -29% | u | x | x | -31% | 24µM*
CCCCNC(=O)CSc1nc2nc(C)c(Cc3ccccc3C)c(C)n2n1 | x | x | 8% | x | x | 0%
CS(=O)(=O)c1cnc2c(S(=O)(=O)c3ccccc3)cnn2c1N | -1% | 0% | 8% | 4% | -1% | -1%
CN(C)c1ccc(CNC(=O)C2CCN(Cc3cc4ccccc4n3Cc3ccccc3)CC2)cc1 | x | x | x | x | x | 5%
CCOc1ccc2nc(N3CCCC(C(=O)NCc4ccccc4OC)C3)sc2c1 (stereo unspecified) | x | x | 11% | x | x | u
O=C(Nc1ccc(Cl)c(S(=O)(=O)N2CCOCC2)c1)c1ccc2c(c1)OCCO2 | 4% | -17% | -53% | 0% | -1% | 27µM*
CCn1ccc2cc(S(=O)(=O)N3CCCN(C(=O)NCCOC)CC3)ccc21 | x | x | x | x | x | -2%
COC(=O)c1ccc(COc2ccc(/C=N/N3CCN(C)CC3)cc2)cc1 | 1.1µM* | u | 5.6µM* | -2% | u | 24µM*
CCC(C)NC(=O)CCCc1nnc2n(CC(C)C)c(=O)c3sccc3n12 (stereo unspecified) | x | x | x | x | x | -5%
CCN(CC)C(=O)c1ccc(Nc2nnc(C)c3ccccc23)cc1 | -8% | 1% | -11% | 11µM* | -2% | u
CCn1c(-c2cc(Br)cc(OC)c2O)nc2cc(S(=O)(=O)N(C)C)ccc21 | -6% | -14% | -15% | -4% | -5% | -1%
CCCCOc1ccc(NC(=O)CSc2ccc(C(=O)O)cn2)cc1 | x | x | 17% | x | x | u
COc1ccsc1NC(=O)OCc1ccc(Cl)cc1 | 28% | u | x | x | 29% | u
CC(NCc1ccc2c(c1)OCO2)C(=O)N1CCc2ccccc21 (stereo unspecified) | 0% | 1% | -18% | -2% | -3% | 2%
Cc1ccc(CSc2nc3cccnc3n2Cc2ccc(C(=O)NCCc3ccccc3)cc2)cc1 | x | x | x | x | x | 0.48µM*
O=C(N/N=C/c1cccs1)c1cnccn1 | 9% | 9% | -15% | -5% | -1% | u
Cc1c(Cl)cccc1NC(=O)CSc1ncc(S(=O)(=O)c2ccc(C(C)C)cc2)c(=O)[nH]1 | x | x | -5% | x | x | 7.6µM*
Clc1ccccc1Nc1nc(-c2ccncc2)nc2ccccc12 | -6% | -3% | x | x | -4% | 0%
Cc1ccnc(NC(=S)NC(=O)c2ccco2)c1 | 2µM* | u | 88% | -17% | 2µM* | 12µM*
SMILES | Rab9 prom act | ELG1 genotox | SMN2 splice up | Luc counter | NPC1 promoter act | FLuc counter
CC(C)Sc1nc2ccc(Br)cc2[nH]1 | u | u | x | -2% | 23% | 17µM*
COc1cc(NC(=S)N2CCN(C(c3ccccc3)c3ccccc3)CC2)cc(OC)c1 | -14% | -19% | 13µM* | 1% | 2% | -2%
COc1ccc2c(c1)CCc1c-2n[nH]c1C(=O)O | 9% | 2% | 13% | 1% | -1% | 11µM*
O=C(Nc1ccccc1)Nc1ccc(C(=O)N2CCOCC2)cc1 | 1% | u | 20µM* | 3.2µM* | u | 13µM*
CCCNc1ccc(-c2nc(-c3ccccn3)no2)cc1[N+](=O)[O-] | x | x | x | x | x | -1%
Cn1c(=O)c2[nH]c(-c3ccccc3O)nc2n(C)c1=O | -5% | -6% | -2% | -1% | 25% | -17%
O=C(Nc1ccccc1)N(Cc1cccs1)c1ccc(F)cc1 | x | x | x | x | x | -11%
C(=N\Nc1nc2ccccc2[nH]1)/c1ccc2c(c1)OCCO2 | 1.4µM* | u | x | x | u | 0.76µM*
COc1cc2c(cc1OC)-c1cc(Nc3ccc(F)cc3)nc(=O)n1CC2 | -1% | u | x | x | -1% | -12%
CCCC(=O)N1CCN(c2nc3ccc(F)cc3s2)CC1 | x | x | x | x | x | 11µM*
COc1cccc(CNC(=O)CSc2nc3ccccc3nc2Cc2ccc(C)cc2)c1OC | x | x | x | x | x | -3%
